Where “and” joins values, the source holds several entries; their conditions need not be identical. Equal values may be shown once. Results filed as inconclusive are left out. Calls of active or inactive are those of the source. Calls come from the whole dose curve; as a rule, active = well fitted curve in the direction sought with a large enough effect; inconclusive = small, poorly fitted or top-dose-only effect, or another doubt; inactive = no such curve, though single readings can be large; an effect the other way counts as inactive or inconclusive.
Experiments:
[1] = target: Cellular tumor antigen p53 (Homo sapiens) (UniProt P04637); assay: Primary qHTS for small molecule compounds that upregulate eGFP-tagged delta133p53alpha (in N-terminal) cells. (AID 2060322); settings: NCI-H358 eGFP-delta133p53alpha fluorescence, 24 h; activation: active compounds read high; note: nearly all actives have a fitted effect of over 75% in size; note: potency is the fitted concentration of half-maximal effect;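 for activation: 0% = DMSO vehicle and 100% = reference activator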
Cellular tumor antigen p53 (Homo sapiens), sequence (P04637 whole entry, looked up): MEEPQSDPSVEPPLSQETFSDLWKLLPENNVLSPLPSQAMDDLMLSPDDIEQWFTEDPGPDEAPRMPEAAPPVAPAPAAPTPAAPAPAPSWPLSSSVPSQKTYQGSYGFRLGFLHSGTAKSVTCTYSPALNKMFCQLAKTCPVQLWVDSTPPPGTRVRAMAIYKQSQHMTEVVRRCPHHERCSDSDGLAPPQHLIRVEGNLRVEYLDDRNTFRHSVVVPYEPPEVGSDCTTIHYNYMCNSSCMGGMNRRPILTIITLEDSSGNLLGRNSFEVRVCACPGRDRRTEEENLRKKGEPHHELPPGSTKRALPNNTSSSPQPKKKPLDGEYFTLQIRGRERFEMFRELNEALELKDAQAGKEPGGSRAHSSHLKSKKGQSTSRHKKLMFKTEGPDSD
In short: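 NCI-H358 cells pre-induced 24 h with 10 ng/ml doxycycline to express N-terminal eGFP-delta133p53alpha, then dosed 24 h at 37C without doxycycline; fixed, Hoechst-stained, GFP intensity by laser scanning cytometry, normalized to DMSO (0%) and 57.5 uM 5-azacytidine (100%).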

[2] = target: Aldehyde dehydrogenase, mitochondrial (Homo sapiens) (UniProt P05091); assay: qHTS for Inhibitors of the Aldehyde Dehydrogenase Family (ALDH2) Primary screen (AID 2061308); settings: ALDH2 enzyme inhibition qHTS, 1536-well; series mostly up to 56 µM;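 note: plate controls were vehicle for no effect and reference inhibitor for full effect; nearly all actives have a fitted effect of over 55% in size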
[3] = target: Retinaldehyde dehydrogenase 3 (Homo sapiens) (UniProt P47895); assay: qHTS for Inhibitors of the Aldehyde Dehydrogenase Family (ALDH1A3) Primary screen (AID 2061315); settings: ALDH inhibition qHTS; series mostly up to 56 µM;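 note: plate controls were DMSO vehicle for no effect and reference inhibitor for full effect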
[4] = BET inhibitor-based combinations targeting novel dependencies in MECOM-rearranged (r) AML: SET-2 cell line (AID 2202231); settings: SET-2 AML cells viability, CellTiter-Glo luminescence, 48 h; viability: active compounds read low, concentration not given here; note: nearly all actives have a fitted effect of over 35% in size; note: potency is the fitted concentration of half-maximal effect;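 for viability: plate controls were DMSO treated cells for no effect and wells without cells for full effect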
In short: (§1)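 Viability of cells (500 per well) is scored by luminescent CellTiter-Glo at 48 hr post-dosing. Eleven-point titrations are normalized to DMSO and empty controls and reduced to AUC values.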

[5] = BET inhibitor-based combinations targeting novel dependencies in MECOM-rearranged (r) AML: OCI-AML3 cell line (AID 2202232); settings: CellTiter-Glo luminescence, 48 h; Potency: OCI-AML3 viability; series mostly up to 46 µM; note: nearly all actives have a fitted effect of over 35% in size; note: potency is the fitted concentration of half-maximal effect
In short: as §1

[6] = BET inhibitor-based combinations targeting novel dependencies in MECOM-rearranged (r) AML: MV-4-11 cell line (AID 2202233); settings: MV-4-11 AML viability, CellTiter-Glo luminescence, 48 h; series mostly up to 46 µM; note: nearly all actives have a fitted effect of over 45% in size; note: potency is the fitted concentration of half-maximal effect
In short: (§2)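 Using pin-tool transfer, drugs were added in 11 doses to cells (500/well), incubated 48 hr, and assessed with CellTiter-Glo. Z-AUC is a mean-centring transformation applied separately to each screened line.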

[7] = BET inhibitor-based combinations targeting novel dependencies in MECOM-rearranged (r) AML: HNT-34 cell line (AID 2202234); settings: HNT-34 AML viability, CellTiter-Glo luminescence, 48 h; series mostly up to 46 µM; note: nearly all actives have a fitted effect of over 35% in size; note: potency is the fitted concentration of half-maximal effect
In short: as §2

[8] = BET inhibitor-based combinations targeting novel dependencies in MECOM-rearranged (r) AML: UCSD-AML1 cell line (AID 2202235); settings: UCSD-AML1 AML cells viability, CellTiter-Glo, 48 h; series mostly up to 46 µM; note: nearly all actives have a fitted effect of over 40% in size; note: potency is the fitted concentration of half-maximal effect
In short: as §2

[9] = BET inhibitor-based combinations targeting novel dependencies in MECOM-rearranged (r) AML: AML-191 cell line (AID 2202236; note: nearly all actives have a fitted effect of over 35% in size; note: potency is the fitted concentration of half-maximal effect); settings: AML-191 viability, CellTiter-Glo luminescence, 48 h; series mostly up to 46 µM
In short: as §1

[10] = BET inhibitor-based combinations targeting novel dependencies in MECOM-rearranged (r) AML: AML-194 cell line (AID 2202237; note: nearly all actives have a fitted effect of over 40% in size; note: potency is the fitted concentration of half-maximal effect); settings: AML-194 (MECOM-r AML) viability, CellTiter-Glo, 48 h; series mostly up to 46 µM
In short: as §1

O=C(O)CCCCCC(=O)NN=C1CCCC1
inactive: activation [1] -11% | Potency [2] | Potency [3] | viability [4] 108% | Potency [5] | Potency [6] | Potency [7] | Potency [8] | Potency [9] | Potency [10]

CS(=O)(=O)c1ccc(Oc2cc(F)cc(C#N)c2)c2c1[C@H](O)C(F)(F)C2
inactive: activation [1] -20.7% | Potency [2] | Potency [3] | viability [4] 103% | Potency [5] | Potency [6] | Potency [7] | Potency [8] | Potency [9] | Potency [10]

COc1ccc(-c2cc3c(C)nc(N)nc3n(C3CCC(OCCO)CC3)c2=O)cn1 (stereo not given)
active: Potency [4] 1.66 µM | Potency [5] 417 nM | Potency [6] 296 nM | Potency [7] 590 nM | Potency [8] 105 nM | Potency [9] 296 nM | Potency [10] 209 nM
inactive: activation [1] 3.45% | Potency [2] | Potency [3]

CCNC(=O)C#Cc1ccc2c(C(=Nc3ccc(CN(C)C)cc3)c3ccccc3)c(O)[nH]c2c1
active: Potency [1] 13.1 µM | Potency [4] 12.9 µM | Potency [5] 144 nM | Potency [6] 64.5 nM | Potency [7] 91 nM | Potency [8] 574 nM | Potency [9] 204 nM | Potency [10] 162 nM
inactive: Potency [2] | Potency [3]

Nc1cc(C(F)(F)F)c(-c2cc(N3CCOCC3)nc(N3CCOCC3)n2)cn1
inactive: Potency [2] | Potency [3]
active: Potency [1] 1.69 µM | Potency [4] 4.17 µM | Potency [5] 1860 nM | Potency [6] 2350 nM | Potency [7] 1660 nM | Potency [8] 1180 nM | Potency [9] 2090 nM | Potency [10] 1860 nM

CN1CCN(c2ccc(C(=O)Nc3n[nH]c4ccc(Cc5cc(F)cc(F)c5)cc34)c(NC3CCOCC3)c2)CC1
active: Potency [1] 30.1 µM and 216 nM | Potency [4] 16.6 µM | Potency [5] 11800 nM | Potency [6] 468 nM | Potency [7] 5900 nM | Potency [8] 3320 nM | Potency [9] 5250 nM | Potency [10] 1480 nM
inactive: Potency [2] | Potency [3]

Source: PubChem BioAssay (NCATS)
